The structures appear in SMILES notation. Active and inactive are the calls of the source. The calls were made as follows: active = hit-call score of the fitted dose curve at least 0.9, where 1 is the maximum; inactive = score below 0.9.

Read-out in this test: CD38, CD38 (gene 952)
As to the kind of experiment: BSK_SAg_CD38: BioMAP Diversity Plus: SAg Assay for CD38 Biomarker Activity (AID 2283087). To be noted: primary human HUVEC with PBMC; actives raise or lower the signal. The method, then: BSK_SAg is a cell-based, multiplexed-readout assay that uses umbilical vein endothelium and peripheral blood mononuclear cells, a human vascular primary cell co-culture, with measurements taken at 24 hours after chemical dosing in a 96-well plate.BSK_SAg_CD38 is one of 10 assay component(s) measured or calculated from the BSK_SAg assay. It is designed to make measurements of enzyme-linked immunosorbent assay, a form of binding reporter, as detected with fluorescence intensity signals by Enzyme-linked immunosorbent assay technology.Data from the assay component BSK_SAg_CD38 was analyzed into 1 assay endpoint. This assay endpoint, BSK_SAg_CD38, was analyzed with bidirectional fitting relative to DMSO as the negative control and baseline of activity. Using a type of binding reporter, gain or loss-of-signal activity can be used to understand changes in the signaling as they relate to the gene CD38. Furthermore, this assay endpoint can be referred to as a primary readout, because this assay has produced multiple assay endpoints where this one serves a signaling function. To generalize the intended target to other relatable targets, this assay endpoint is annotated to the cytokine intended target family, where the subfamily is other cytokine.
The levels of cell surface (or secreted, indicated by the prefix "s") biomarker endpoints were measured by ELISA. Overt cytotoxicity to cells in confluent adherent cultures (all systems other than the BT system) was assessed by measuring total protein levels using sulforhodamine B (SRB) staining in parallel cultures at the time of biomarker measurements, indicated as SRB endpoints. For proliferation assays for adherent cell types, individual cell types are cultured at sub-confluence and relative cell numbers quantified by SRB staining at time points optimized for each system (48 h: 3C and CASM3C systems; 72 h: BT and HDF3CGF systems; 96 h: SAg system). SRB was performed by staining cells with 0.1% SRB after fixation with 10% TCA and reading wells at 560 nm.Viability and proliferation of PBMC (T cells) was quantified by Alamar Blue reduction for the SAg and BT systems. For PBMC viability (referred to as PBMC Cytotoxicity within the assay endpoint names), cells were plated (75,000/well in a 96-well plate) and then chemical samples added for 1 h before addition of activators, SEB and TSST-1 (20 ng/mL final concentration each). Cells were incubated for 90 h. Then, Alamar Blue (20 uL/well) (Invitrogen, Cat DAL1100) was added for 6 h, and the plates were read with a fluorescence microplate reader at 546/580 nm (excitation/emission). For PBMC proliferation, cells were plated and activated as above but incubated for only 16 h prior to addition of Alamar Blue. Plates were read after 6 h.
For the compound `O=C1C2CC=CCC2C(=O)N1SC(Cl)(Cl)Cl` (stereo not given), the AC50 was 30.5 µM (active).

In the case of `COP(=S)(OC)SCn1nnc2ccccc2c1=O`, the outcome was inactive.

On to `COc1cc(OC)nc(NC(=O)NS(=O)(=O)c2ncccc2OCC(F)(F)F)n1`, for which the outcome was inactive.

Regarding `CCCCC(O)(Cn1cncn1)c1ccc(Cl)cc1Cl` (stereo not given), the outcome was inactive.

For the compound `CC(C)N1C(=O)c2ccccc2NS1(=O)=O`, the outcome was inactive.

Take `CCOP(=O)(OCC)Oc1nc(Cl)c(Cl)cc1Cl`: the AC50 is 29.6 µM (active).

Regarding `CCOc1cc(C(C)(C)C)ccc1C1COC(c2c(F)cccc2F)=N1` (stereo not given), the AC50 was 18.8 µM (active).

Take `CC1(C)C(C=C(Cl)Cl)C1C(=O)OC(C#N)c1cccc(Oc2ccccc2)c1` (stereo not given): the result was inactive.

As to `CC1(C)CCC(=Cc2ccc(Cl)cc2)C1(O)Cn1cncn1` (stereo not given), the outcome was inactive.

Consider `CC1(C)C(C(=O)OC(C#N)c2cccc(Oc3ccccc3)c2)C1(C)C` (stereo not given), for which the AC50 was 12.1 µM (active).

As for `CCOc1nc(C(Cl)(Cl)Cl)ns1`, the outcome was inactive.

In the case of `COCC(=O)N(c1c(C)cccc1C)C(C)C(=O)OC` (stereo not given), the outcome was inactive.

In the case of `CC(C)NC(=O)N1CC(=O)N(c2cc(Cl)cc(Cl)c2)C1=O`, the result was inactive.

For the compound `COc1cc(Cl)c(OC)cc1Cl`, the result was inactive.

As for `Cn1c(-c2ccccc2)cc(-c2ccccc2)[n+]1C`, the concentration at half-maximal activity (AC50) was 2.68 µM (active).

Regarding `CC(C)Oc1cccc(NC(=O)c2ccccc2C(F)(F)F)c1`, the result was inactive.

As to `COC(=O)NC(=S)Nc1ccccc1NC(=S)NC(=O)OC`, the concentration at half-maximal activity (AC50) was 28.4 µM (active).

With `O=c1n(Cl)c(=O)n(Cl)c(=O)n1Cl`, the outcome was inactive.

`CC1(C)CON(Cc2ccccc2Cl)C1=O`: the result was inactive.

For the compound `Nc1c(Cl)c(F)nc(OCC(=O)O)c1Cl`, the result was inactive.

Turning to `COCc1cnc(C2=NC(C)(C(C)C)C(=O)N2)c(C(=O)O)c1` (stereo not given), the result was inactive.

In the case of `CCCC(=NOCC)C1=C(O)CC(CC(C)SCC)CC1=O` (stereo not given), the result was inactive.

Regarding `COC(=O)c1c(C(F)F)nc(C(F)(F)F)c(C2=NCCS2)c1CC(C)C`, the AC50 is 25.7 µM (active).

`COC(=O)N(C(=O)N1CO[C@@]2(C(=O)OC)Cc3cc(Cl)ccc3C2=N1)c1ccc(OC(F)(F)F)cc1`: the half-maximal activity concentration (AC50) was 5.95 µM (active).

As to `CCNC(=O)NC(=O)C(C#N)=NOC`, the outcome was inactive.

Regarding `OC(c1ccc(Cl)cc1)(c1ccc(Cl)cc1)C(Cl)(Cl)Cl`, the AC50 was 29.7 µM (active).

Consider `COc1ccc(-c2ccccc2)cc1NNC(=O)OC(C)C`, for which the outcome was inactive.

With `CCOP(=S)(OCC)Oc1nc(Cl)n(C(C)C)n1`, the result was inactive.

For `COC(=O)NS(=O)(=O)c1ccc(N)cc1`, the outcome was inactive.

For `N#CN=C1SCCN1Cc1ccc(Cl)nc1`, the outcome was inactive.

As for `COP(=O)(OC)O/C(C)=C/C(=O)N(C)C`, the outcome was inactive.

Consider `Cc1c(COC(=O)[C@@H]2[C@H](/C=C(\Cl)C(F)(F)F)C2(C)C)cccc1-c1ccccc1`, for which the outcome was inactive.

`CC(C)(C)C(=O)C(Oc1ccc(Cl)cc1)n1cncn1` (stereo not given): the outcome was inactive.

Consider `CCCCOCN(C(=O)CCl)c1c(CC)cccc1CC`, for which the AC50 is 29.4 µM (active).

For `CN/C(=N\[N+](=O)[O-])NCc1cnc(Cl)s1`, the outcome was inactive.

Consider `CCN(CC)c1nc(C)cc(OP(=S)(OC)OC)n1`, for which the AC50 was 20 µM (active).

With `CCCN(CC)CC1COC2(CCC(C(C)(C)C)CC2)O1` (stereo not given), the AC50 was 14.7 µM (active).

As to `CCNP(=S)(OC)O/C(C)=C/C(=O)OC(C)C` (stereo not given), the outcome was inactive.

As to `CSC(=O)c1c(C(F)F)nc(C(F)(F)F)c(C(=O)SC)c1CC(C)C`, the AC50 was 20.8 µM (active).

In the case of `CCOC(=O)C(C)OC(=O)c1cc(Oc2ccc(C(F)(F)F)cc2Cl)ccc1[N+](=O)[O-]` (stereo not given), the concentration at half-maximal activity (AC50) was 9.17 µM (active).

By AC50 is commonly meant the midpoint of the concentration-response curve, whichever way the signal moves.

The record behind these values is PubChem BioAssay (EPA / NIEHS).
